Results as given in ChEMBL document CHEMBL1961873, “Compounds: GSK PKIS; Assays: Nanosyn kinase panel” (2012).

Target: Vascular endothelial growth factor receptor 3 (Homo sapiens) (UniProt P35916)
Details: at 0.1 µM

Sequence of Vascular endothelial growth factor receptor 3 (Homo sapiens) (P35916 whole entry): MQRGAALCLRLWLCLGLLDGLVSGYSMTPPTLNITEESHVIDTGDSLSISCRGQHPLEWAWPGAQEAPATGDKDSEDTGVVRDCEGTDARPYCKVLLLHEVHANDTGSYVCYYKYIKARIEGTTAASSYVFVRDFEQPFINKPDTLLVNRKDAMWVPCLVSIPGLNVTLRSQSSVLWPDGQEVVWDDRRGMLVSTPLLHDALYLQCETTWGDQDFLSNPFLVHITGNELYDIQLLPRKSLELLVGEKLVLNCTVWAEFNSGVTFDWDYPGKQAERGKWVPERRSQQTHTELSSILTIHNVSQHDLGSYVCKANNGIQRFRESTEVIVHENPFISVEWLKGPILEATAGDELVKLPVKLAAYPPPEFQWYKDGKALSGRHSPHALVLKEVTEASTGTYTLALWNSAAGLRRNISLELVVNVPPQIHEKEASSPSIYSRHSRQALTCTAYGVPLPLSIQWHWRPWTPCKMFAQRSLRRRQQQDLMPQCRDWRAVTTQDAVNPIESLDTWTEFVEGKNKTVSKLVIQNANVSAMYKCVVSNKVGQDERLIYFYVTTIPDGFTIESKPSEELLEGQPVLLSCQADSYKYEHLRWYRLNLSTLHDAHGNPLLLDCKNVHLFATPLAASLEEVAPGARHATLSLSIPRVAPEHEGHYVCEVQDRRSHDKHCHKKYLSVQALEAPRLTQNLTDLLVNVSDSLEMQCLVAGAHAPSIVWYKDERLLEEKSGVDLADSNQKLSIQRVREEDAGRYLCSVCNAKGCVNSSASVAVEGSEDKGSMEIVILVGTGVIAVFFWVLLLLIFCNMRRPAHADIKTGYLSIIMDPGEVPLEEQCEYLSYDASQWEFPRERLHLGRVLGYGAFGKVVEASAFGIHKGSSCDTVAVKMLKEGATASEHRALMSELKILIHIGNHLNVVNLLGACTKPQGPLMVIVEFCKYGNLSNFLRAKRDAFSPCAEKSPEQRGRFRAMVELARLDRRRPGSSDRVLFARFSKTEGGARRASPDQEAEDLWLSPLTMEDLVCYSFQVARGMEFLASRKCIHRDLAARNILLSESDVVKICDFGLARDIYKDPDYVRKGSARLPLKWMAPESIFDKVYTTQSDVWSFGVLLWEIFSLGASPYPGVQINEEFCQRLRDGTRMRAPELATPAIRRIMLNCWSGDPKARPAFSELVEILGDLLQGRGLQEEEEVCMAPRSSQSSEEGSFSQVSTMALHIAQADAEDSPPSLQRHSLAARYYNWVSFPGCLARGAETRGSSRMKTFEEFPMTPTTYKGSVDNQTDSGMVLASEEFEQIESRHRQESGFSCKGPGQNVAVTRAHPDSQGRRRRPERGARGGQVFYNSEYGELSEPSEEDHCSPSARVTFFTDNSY

| Structure (SMILES) | inhibition |
| --- | --- |
| CC(=O)Nc1cccc(C#Cc2cncnc2Nc2ccc(OCc3cccc(F)c3)c(Cl)c2)n1 | -1.2% |
| O=C1NC(=O)C(c2ccccc2Cl)=C1Nc1cccc(O)c1 | 3.25% |
| COc1ccc2cc(-c3c(-c4ccncc4)nc(-c4ccc([S+](C)[O-])cc4)n3C)ccc2c1 (configuration not stated) | 1.55% |
| NS(=O)(=O)c1ccc(N/N=C2\C(=O)Nc3ccc(C(=O)NCCc4c[nH]cn4)cc32)cc1 | 6.93% |
| CCCN1CCC=C(c2ccc(Nc3nc(Nc4ccccc4C(N)=O)c4cc[nH]c4n3)c(C)c2)C1 | 9% |
| CCn1c(-c2nonc2N)nc2cnc(Oc3cccc(NC(=O)c4ccc(OCCN5CCOCC5)cc4)c3)cc21 | -0.39% |
| CC1=C(C(=O)Nc2ccc3[nH]ncc3c2)C(c2ccc3ccccc3c2)CC(=O)N1 (configuration not stated) | 1.27% |
| COc1cc(C)c(NC(=O)CN(C)C)cc1Nc1nc(Nc2cccc(F)c2C(N)=O)c2cc[nH]c2n1 | -3.04% |
| CN1CCC(C(=O)Nc2n[nH]c3nnc(-c4ccccc4)cc23)CC1 | 2.1% |
| CCN1CCC(CC(=O)Nc2n[nH]c3nc(-c4cccs4)c(Br)cc23)CC1 | 1.17% |
| Nc1nc(-c2ccccn2)c(-c2ccc3ncccc3n2)s1 | 1.06% |
| [O-][S+]1CCN(Cc2ccc(-c3ccc4ncnc(Nc5ccc(OCc6ccccc6)c(F)c5)c4c3)o2)CC1 | -0.55% |
| N#Cc1c(NC(=O)c2cccc3ccccc23)sc2c1CCCC2 | 0.07% |
| COC(=O)Nc1nc2cc(Oc3cccc(NC(=O)Nc4cc(C(F)(F)F)ccc4F)c3)ccc2[nH]1 | 1.33% |
| O=C1NC(=O)C(c2ccc(Cl)cc2)=C1Nc1ccc(Cl)c(C(=O)O)c1 | 1.23% |
| COc1cc2ncn(-c3cc(OCc4ccccc4C(F)(F)F)c(C(N)=O)s3)c2cc1OC | 6.89% |

| Structure (SMILES) | inhibition |
| --- | --- |
| Nc1ncnc2occ(-c3ccc(NC(=O)Nc4cccc(C(F)(F)F)c4)cc3)c12 | 53% |
| CNC(=O)c1cncc(/C=C/c2c(Cl)cccc2Cl)c1 | -7.73% |
| COc1ccc(-c2ccncc2)cc1C(N)=O | 3.2% |
| NCc1ccc(-c2nc(-c3ccc(Cl)c(O)c3)c(-c3ccncc3)[nH]2)cc1 | 19.7% |
| Cc1ccc(NC(=O)c2ccnc(N3CCCC3)c2)cc1-c1ccc(C(=O)NCC2CC2)cc1 | -7.96% |
| Cc1cc(O)cc(C)c1/C=C/c1cncc(-c2nn[nH]n2)c1 | -9.76% |
| COc1ccccc1Nc1ncc(-c2ccccc2)o1 | 3.38% |
| CS(=O)(=O)CCNCc1ccc(-c2ccc3ncnc(Nc4ccc(OCc5ccccc5)c(Cl)c4)c3c2)o1 | 3.02% |
| CS(=O)(=O)Nc1ccc(N/C=C2\C(=O)Nc3ccccc32)cc1 | 4.02% |
| COc1cc2ncn(-c3cc(O[C@@H](C)c4ccccc4Cl)c(C(N)=O)s3)c2cc1OC | 19.7% |
| COc1cc2ncn(-c3cc(O[C@H](C)c4ccccc4Cl)c(C(N)=O)s3)c2cc1OC | 31.8% |
| NC(=O)c1ccc(-c2nc(-c3ccccn3)c(-c3ccc4c(c3)OCO4)[nH]2)cc1 | 0.44% |
| O=C1Nc2ccc(C(=O)c3ccco3)cc2C1=Cc1cc(Cl)c(O)c(Cl)c1 | 6.18% |
| COc1cc(C=NNc2ncnc3c2cnn3-c2ccccc2)ccc1O | 5.09% |
| COc1ccc(COc2ccc(Cc3cnc(N)nc3N)cc2OC)cc1 | -2.95% |
| NS(=O)(=O)c1cccc(-c2ccc3c(NC(=O)C4CC4)n[nH]c3c2)c1 | 2.99% |
